target: Glucose transporter (Leishmania mexicana) (UniProt O61059); assay: ST_JUDE_LEISH: Cytotoxicity at 2uM final concentration against transgenic Leishmania Mexicana promastigotes LmGT2 that are glucose transport deficient and complemented with the L. Mexicana glucose transporter 2. Activity is measured by DNA content using SYBR green in vitro; format: functional

Compound | inhibition [%]
O=C(NCc1ccccc1)NC1CCN(c2ccnc3cc(Cl)ccc23)C1 (stereo not given) | 0.94
CCOc1cc(C)c(C2CCN(CCCCNC(=O)c3ccc(NC(=O)c4ccc(Cl)cc4)cc3)CC2)cc1C | -0.67
O=S(=O)(c1ccccc1OC(F)(F)F)C1CC2CCC(C1)N2S(=O)(=O)c1cccc(C(F)(F)F)c1 (stereo not given) | 0.73
COc1ccc2nc(Nc3nc4cnccc4[nH]3)sc2c1 | 5.34
O=c1cc(NCCCNCc2ccc(C(F)(F)F)cc2F)[nH]c2ccccc12 | -0.34
CCCN1CCC(c2c[nH]c3ccc(NC(=O)Nc4cccc(Cl)c4Cl)cc23)CC1 | 4.47
COc1ccc(-c2ccc(NC(=O)c3cccc(F)c3)cc2)cc1CN1CCCN(C)CC1 | -2.3
Nc1nc(N)c2c(ccc3c2ccn3Cc2cccc(F)c2)n1 | 99.8
CC(=O)Nc1cccc(Nc2nccc(-c3c(-c4cccc(NC(=O)c5c(F)cccc5F)c4)nn4ncccc34)n2)c1 | 1.53
Cc1ccn2c(C(=O)N3CCN(c4cccc5c4nc(-c4ccoc4)n5Cc4ccccn4)CC3)c(C)nc2c1 | -0.49
Cc1cc(N[C@@H](CC(C)C)C(=O)NCCOc2ccccc2)nc(NCCOc2ccccc2)n1 | 17.1
O=C(N1CCN(c2ccnc3cc4c(cc23)N(Cc2ccccc2)CC4)CC1)C(F)(F)F | 4.39
Cc1cc(NC(=O)c2ccco2)ccc1OC1CCN(Cc2ccc(F)cc2)CC1 | 1.98
Cc1cc(=O)c(-c2ccc(Oc3ccc(C(F)(F)F)cc3)cc2)c(C)n1O | -1.9
N=C(N)Nc1ccc(CCc2ccc(NC(=N)N)cc2)cc1 | 2.91
Cc1cnc(C[S+]([O-])c2nc3cc(C(F)(F)F)ccc3[nH]2)cc1OCc1ccccc1 (stereo not given) | 2.76
COc1ccc(C=NN=c2cc(C)[nH]c3ccccc23)c(OC)c1 | 55.3
COc1ccc(NC(=O)c2ccc(-c3ccc(-c4cccnc4)cc3)c(C)c2)cc1OCCN(C)C | 0.84
CN1CCC(N2CCN(CCOc3cc(NC(=O)/C=C/c4ccccc4Cl)ccc3Br)CC2)CC1 | -1.82
Cc1cc(N[C@@H](CC(C)C)C(=O)NCc2cccc(F)c2)nc(Nc2ccccc2)n1 | 1.1

Compound | inhibition [%]
CCCCOC(=O)[C@H](CCC)NC(=O)c1ccc(NS(=O)(=O)c2ccc3nc(N)[nH]c(=O)c3c2)cc1 | 0.77
N#Cc1ccc(N[C@@H](CC2CCCCC2)C(=O)NCc2cc(F)c(F)cc2F)c2ccccc12 | 12
CCC(C)c1ccc(O)c(NC(=O)c2cncc(Br)c2)c1 (stereo not given) | -2.07
CCCOc1cc(Cc2cnc(N)nc2N)cc(OC)c1OC | -0.03
Nc1nccc2ccc(OC3CCCCC3)cc12 | 1.91
CCOC(=O)c1ccc(N2CCCCC2)c(NC(=O)C(Cl)(Cl)Cl)c1 | -1.19
Cc1ccc(O)cc1C[C@@H]1C(=O)CC[C@@]2(C)[C@H]1CC[C@]2(C)O | 2.57
CCCC1N=C(N)N=C(N)N1c1ccc(CC)cc1 (stereo not given) | 1.72
Cc1cc(F)ccc1C1CCN(CCCCNC(=O)c2ccc(NC(=O)c3ccc(Cl)cc3)cc2)CC1 | 0.87
Oc1ccc(CCCNc2nc(NCc3cccc4ccccc34)nc(N3CCCNCC3)n2)cc1 | 1.52
COc1ccc2[nH]c(C)cc(=NN=Cc3ccccc3F)c2c1 | -2.38
Cc1cccc2nc(-c3cccc(-c4ccc(NC(=O)COC(C)C)cc4)c3)[nH]c12 | -2.12
COc1ccc(NC(=O)/C=C/c2ccccc2Cl)cc1OCCN1CCC(NCc2ccccc2)CC1 | 0.75
NC1=NC(Cc2ccccc2)N(c2ccc(Cl)cc2)C(N)=N1 (stereo not given) | 5.89
Cc1cccc2nc(-c3cccc(-c4cccc(NC(=O)Nc5ccc(F)c(F)c5F)c4)c3)[nH]c12 | 2.44
COc1cc2c(cc1O)[C@@H]1[C@H](O)[C@@H](O)C=C3CCN(C2)[C@H]31 | 1.58
Cc1[nH]c(C)c(-c2ccc(-c3ccc(OC(F)(F)F)cc3)cc2)c(=O)c1Br | 3.37
COc1ccc(-c2nonc2NC(=O)c2ccc(OC(C)C)cc2)cc1OC | 3.04
Cc1ccc(-c2ccc3c(c2)C=C(C(=O)NCC2CCN(CC4CCN(C(=O)/C=C/c5ccc(Cl)c(Cl)c5)CC4)CC2)CCC3)cc1 | -0.85
Cc1cccc(C)c1OC(=O)C(C)C(O)C1(Sc2ccccc2)CCN(C)CC1 (stereo not given) | 3.85
